Assay results: PubChem BioAssay (NCI)
“And” between values parts separate entries of the source, which are not always exact repeats. Identical values can stand only once. This is part of a sample that, as a whole, favours compounds with a hit. Of some 83,000 tested, about 20% had one in any assay.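 Interpretation: 100, growth as untreated; towards 0, rising growth inhibition; 0, no net growth; 0 to -100, cell death. Compounds scoring below 10 were considered active.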 The source made the active and inactive calls.

Experiments:
Assay in all cases: NCI-60 one-dose screen, 48 h (100 = growth as untreated, 0 = no growth, -100 = all killed)
Details in all cases: 10 µM unless noted
MOLT-4 leukemia = test system: MOLT-4 leukemia
SR leukemia = test system: SR leukemia
RPMI-8226 leukemia = test system: RPMI-8226 leukemia
OVCAR-8 ovarian = test system: OVCAR-8 ovarian
OVCAR-5 ovarian = test system: OVCAR-5 ovarian
OVCAR-4 ovarian = test system: OVCAR-4 ovarian
SK-OV-3 ovarian = test system: SK-OV-3 ovarian
IGROV1 ovarian = test system: IGROV1 ovarian
OVCAR-3 ovarian = test system: OVCAR-3 ovarian
HS 578T breast = test system: HS 578T breast
NCI/ADR-RES ovarian = test system: NCI/ADR-RES ovarian
T-47D breast = test system: T-47D breast
BT-549 breast = test system: BT-549 breast
MDA-MB-435 melanoma = test system: MDA-MB-435 melanoma
SW-620 colon = test system: SW-620 colon
MCF7 breast = test system: MCF7 breast
HCC-2998 colon = test system: HCC-2998 colon
KM12 colon = test system: KM12 colon
HCT-116 colon = test system: HCT-116 colon

Measured: growth

O=C(CCCN1CCC2(CC1)C(=O)NCN2c1ccccc1)c1ccc(F)cc1
active: OVCAR-5 ovarian -54.6%
inactive: MOLT-4 leukemia 58.5% and 33% | SR leukemia 99.2% | RPMI-8226 leukemia 103% and 74.8% | OVCAR-8 ovarian 91.8% and 76.1% | OVCAR-4 ovarian 103% and 62.4% | SK-OV-3 ovarian 102% and 111% | IGROV1 ovarian 73.6% and 29% | OVCAR-3 ovarian 105% and 107% | HS 578T breast 97.1% and 79.2% | NCI/ADR-RES ovarian 101% and 65.8% | T-47D breast 45.5% and 23.4% | BT-549 breast 98.2% and 87.2% | MDA-MB-435 melanoma 99.7% and 93.6% | SW-620 colon 84.4% and 68% | MCF7 breast 49.6% and 12% | HCC-2998 colon 104% and 42.3% | KM12 colon 102% and 86.3%

CCCCOCCOP(=O)(OCCOCCCC)OCCOCCCC
inactive: MOLT-4 leukemia 92.3% | SR leukemia 98.9% | RPMI-8226 leukemia 115% | OVCAR-8 ovarian 107% | OVCAR-5 ovarian 105% | OVCAR-4 ovarian 114% | SK-OV-3 ovarian 101% | IGROV1 ovarian 119% | OVCAR-3 ovarian 118% | HS 578T breast 95.5% | NCI/ADR-RES ovarian 99.7% | T-47D breast 96.2% | BT-549 breast 114% | MDA-MB-435 melanoma 101% | MCF7 breast 105% | HCT-116 colon 115% | HCC-2998 colon 102% | KM12 colon 120%

C=CC[PH+](c1ccccc1)c1ccccc1.C=CC[PH+](c1ccccc1)c1ccccc1.[Pt+2].[S-]c1ncccn1.[S-]c1ncccn1
active: MOLT-4 leukemia 7.91% | RPMI-8226 leukemia 0.618% | OVCAR-8 ovarian 1.96% | OVCAR-3 ovarian -24.5% | T-47D breast 2% | MDA-MB-435 melanoma -48.1%
inactive: SR leukemia 13.5% | OVCAR-5 ovarian 14.3% | OVCAR-4 ovarian 17.6% | SK-OV-3 ovarian 96.3% | IGROV1 ovarian 16.3% | HS 578T breast 61.6% | NCI/ADR-RES ovarian 39.6% | BT-549 breast 64% | MCF7 breast 17.2% | HCC-2998 colon 97.5% | KM12 colon 76.7%

O=C(O)c1ccccc1N(CCO)CCCl
inactive: MOLT-4 leukemia 98.3% | SR leukemia 84.2% | RPMI-8226 leukemia 103% | OVCAR-8 ovarian 101% | OVCAR-5 ovarian 92.3% | OVCAR-4 ovarian 108% | SK-OV-3 ovarian 108% | IGROV1 ovarian 88.6% | OVCAR-3 ovarian 111% | HS 578T breast 120% | NCI/ADR-RES ovarian 95.1% | T-47D breast 87.6% | BT-549 breast 95.9% | MDA-MB-435 melanoma 112% | MCF7 breast 95.9% | HCT-116 colon 95.3% | KM12 colon 103%

COc1ccc(N(CC(=O)NCCC[Te]c2ccccc2)C(=O)c2ccccc2)cc1
inactive: MOLT-4 leukemia 17.9% | SR leukemia 10.3% | RPMI-8226 leukemia 22.5% | OVCAR-8 ovarian 14.2% | OVCAR-5 ovarian 33.4% | OVCAR-4 ovarian 99% | IGROV1 ovarian 15.4% | OVCAR-3 ovarian 95.9% | HS 578T breast 32.4% | NCI/ADR-RES ovarian 11.5% | T-47D breast 135% | MDA-MB-435 melanoma 101% | SW-620 colon 82% | MCF7 breast 13.2% | HCC-2998 colon 57.6% | KM12 colon 26.3%
active: SK-OV-3 ovarian 1.16% | BT-549 breast -36.2%

CCCCCCCCCCCCCCCC[N+](C)(C)Cc1ccccc1
24.7% (inactive) and -62.5% (active): OVCAR-5 ovarian
active: MOLT-4 leukemia -1.12% and -55.3% | SR leukemia 5.4% and -55% | RPMI-8226 leukemia -42.2% and -50.1% | OVCAR-4 ovarian 3.33% and -44.5% | IGROV1 ovarian -71.5% and -87.3% | OVCAR-3 ovarian 1.73% and -74% | HS 578T breast 8.98% and -27.8% | T-47D breast 7% and -12% | BT-549 breast -0.798% and -75.1% | MDA-MB-435 melanoma -58.7% and -87.5% | MCF7 breast 2.3% and -42.3% | HCT-116 colon -53% and -100% | HCC-2998 colon -56.7% and -49.7% | KM12 colon -81% and -85.4%
31.6% (inactive) and -7.74% (active): SK-OV-3 ovarian
inactive: OVCAR-8 ovarian 10.5% | NCI/ADR-RES ovarian 82.4% and 83.6%

CN(C)c1ccc(N)cc1
inactive: MOLT-4 leukemia 100% and 63.4% | SR leukemia 99% and 33.6% | RPMI-8226 leukemia 93.6% and 21% | OVCAR-8 ovarian 93.7% and 30.2% | OVCAR-5 ovarian 112% and 89.5% | OVCAR-4 ovarian 97.6% and 39.6% | SK-OV-3 ovarian 90% and 70.4% | IGROV1 ovarian 94.5% and 61.8% | OVCAR-3 ovarian 106% and 32.4% | HS 578T breast 100% and 54.5% | NCI/ADR-RES ovarian 104% and 85.3% | T-47D breast 90.7% and 28.5% | BT-549 breast 107% and 72% | MDA-MB-435 melanoma 107% and 43.4% | SW-620 colon 99.1% and 65.6% | MCF7 breast 87.7% and 30.5% | HCC-2998 colon 106% | KM12 colon 107% and 34.7%

O=[N+]([O-])c1cc(Br)c(O)c(Br)c1
inactive: MOLT-4 leukemia 107% | SR leukemia 102% | RPMI-8226 leukemia 98.9% | OVCAR-8 ovarian 99.1% | OVCAR-5 ovarian 115% | OVCAR-4 ovarian 122% | SK-OV-3 ovarian 103% | IGROV1 ovarian 111% | HS 578T breast 109% | NCI/ADR-RES ovarian 104% | T-47D breast 115% | BT-549 breast 121% | MDA-MB-435 melanoma 111% | SW-620 colon 108% | MCF7 breast 94.3% | HCT-116 colon 97.3% | HCC-2998 colon 96.1%

Nc1ccc2c(c1)Cc1cc(N)ccc1-2
inactive: MOLT-4 leukemia 104% | SR leukemia 95% | RPMI-8226 leukemia 68.6% | OVCAR-8 ovarian 99.7% | OVCAR-5 ovarian 107% | OVCAR-4 ovarian 95.5% | SK-OV-3 ovarian 82.3% | IGROV1 ovarian 83.2% | OVCAR-3 ovarian 87.6% | HS 578T breast 84.4% | NCI/ADR-RES ovarian 96.2% | T-47D breast 67.3% | MDA-MB-435 melanoma 91.8% | MCF7 breast 59.9% | HCT-116 colon 97.9% | HCC-2998 colon 96.2% | KM12 colon 82.6%

CNC(=O)CCl
inactive: MOLT-4 leukemia 118% | SR leukemia 109% | RPMI-8226 leukemia 106% | OVCAR-8 ovarian 105% | OVCAR-5 ovarian 107% | OVCAR-4 ovarian 101% | SK-OV-3 ovarian 102% | IGROV1 ovarian 107% | OVCAR-3 ovarian 113% | HS 578T breast 104% | NCI/ADR-RES ovarian 103% | BT-549 breast 101% | MDA-MB-435 melanoma 101% | SW-620 colon 107% | MCF7 breast 98.2% | HCT-116 colon 99.6% | KM12 colon 108%

O=C(Cc1ccccc1)c1ccccc1
inactive: MOLT-4 leukemia 107% | SR leukemia 100% | RPMI-8226 leukemia 85.4% | OVCAR-8 ovarian 108% | OVCAR-5 ovarian 108% | OVCAR-4 ovarian 99.3% | SK-OV-3 ovarian 113% | IGROV1 ovarian 110% | OVCAR-3 ovarian 106% | HS 578T breast 90.3% | NCI/ADR-RES ovarian 105% | T-47D breast 100% | BT-549 breast 100% | MDA-MB-435 melanoma 102% | SW-620 colon 96.6% | MCF7 breast 92% | HCC-2998 colon 114% | KM12 colon 99.8%

O=C1CN2CCC1CC2
inactive: MOLT-4 leukemia 100% | SR leukemia 100% | RPMI-8226 leukemia 109% | OVCAR-8 ovarian 106% | OVCAR-5 ovarian 101% | OVCAR-4 ovarian 109% | SK-OV-3 ovarian 105% | IGROV1 ovarian 108% | OVCAR-3 ovarian 107% | HS 578T breast 101% | NCI/ADR-RES ovarian 113% | T-47D breast 91.1% | BT-549 breast 94.5% | MDA-MB-435 melanoma 102% | SW-620 colon 106% | MCF7 breast 103% | KM12 colon 102%

C/C(=N/OC(=O)N(C)C)c1ccc(Cl)c(Cl)c1
inactive: MOLT-4 leukemia 86.3% | SR leukemia 74.5% | RPMI-8226 leukemia 89% | OVCAR-8 ovarian 104% | OVCAR-5 ovarian 100% | OVCAR-4 ovarian 119% | SK-OV-3 ovarian 116% | IGROV1 ovarian 105% | OVCAR-3 ovarian 113% | HS 578T breast 116% | NCI/ADR-RES ovarian 106% | T-47D breast 95.6% | BT-549 breast 125% | MDA-MB-435 melanoma 106% | SW-620 colon 115% | MCF7 breast 97.3% | HCC-2998 colon 109% | KM12 colon 109%

O=[N+]([O-])c1c(Cl)cc(Cl)c([N+](=O)[O-])c1Cl
inactive: MOLT-4 leukemia 80.8% | SR leukemia 69% | RPMI-8226 leukemia 90.2% | OVCAR-8 ovarian 94.7% | OVCAR-5 ovarian 115% | OVCAR-4 ovarian 112% | SK-OV-3 ovarian 111% | IGROV1 ovarian 100% | OVCAR-3 ovarian 78.3% | HS 578T breast 109% | NCI/ADR-RES ovarian 103% | T-47D breast 22.2% | BT-549 breast 114% | MCF7 breast 45.9% | HCT-116 colon 88.5% | HCC-2998 colon 114%
active: KM12 colon -2.82%

NC(N)=NC(N)=Nc1ccc(Cl)cc1
inactive: MOLT-4 leukemia 93.3% | SR leukemia 94.9% | RPMI-8226 leukemia 94.2% | OVCAR-8 ovarian 121% | OVCAR-5 ovarian 92.1% | OVCAR-4 ovarian 96.3% | SK-OV-3 ovarian 110% | IGROV1 ovarian 116% | OVCAR-3 ovarian 105% | NCI/ADR-RES ovarian 113% | T-47D breast 109% | BT-549 breast 104% | MDA-MB-435 melanoma 101% | SW-620 colon 102% | MCF7 breast 103% | HCT-116 colon 109% | KM12 colon 112%

CCOC(=O)c1ccccc1C(=O)OCC
inactive: MOLT-4 leukemia 101% | SR leukemia 128% | RPMI-8226 leukemia 88.1% | OVCAR-8 ovarian 84% | OVCAR-5 ovarian 99.9% | OVCAR-4 ovarian 96.4% | SK-OV-3 ovarian 113% | IGROV1 ovarian 64.7% | OVCAR-3 ovarian 107% | HS 578T breast 95.5% | NCI/ADR-RES ovarian 102% | T-47D breast 100% | BT-549 breast 95.6% | MDA-MB-435 melanoma 91.5% | MCF7 breast 97.8% | HCT-116 colon 100% | KM12 colon 104%

O=S(=O)(c1ccc(O)cc1)c1ccccc1O
inactive: MOLT-4 leukemia 103% | SR leukemia 103% | RPMI-8226 leukemia 99.8% | OVCAR-8 ovarian 102% | OVCAR-5 ovarian 98.9% | OVCAR-4 ovarian 116% | SK-OV-3 ovarian 107% | IGROV1 ovarian 117% | OVCAR-3 ovarian 110% | HS 578T breast 104% | T-47D breast 102% | MDA-MB-435 melanoma 110% | SW-620 colon 106% | MCF7 breast 104% | KM12 colon 107%
